The source made the active and inactive calls. The calls were made as follows: active = hit-call score of the fitted dose curve at least 0.9, where 1 is the maximum; inactive = score below 0.9.

Sequence of human Receptor-type tyrosine-protein phosphatase F (PTPRF/LAR), PTPRF (gene 5792) (P10586 whole entry, looked up): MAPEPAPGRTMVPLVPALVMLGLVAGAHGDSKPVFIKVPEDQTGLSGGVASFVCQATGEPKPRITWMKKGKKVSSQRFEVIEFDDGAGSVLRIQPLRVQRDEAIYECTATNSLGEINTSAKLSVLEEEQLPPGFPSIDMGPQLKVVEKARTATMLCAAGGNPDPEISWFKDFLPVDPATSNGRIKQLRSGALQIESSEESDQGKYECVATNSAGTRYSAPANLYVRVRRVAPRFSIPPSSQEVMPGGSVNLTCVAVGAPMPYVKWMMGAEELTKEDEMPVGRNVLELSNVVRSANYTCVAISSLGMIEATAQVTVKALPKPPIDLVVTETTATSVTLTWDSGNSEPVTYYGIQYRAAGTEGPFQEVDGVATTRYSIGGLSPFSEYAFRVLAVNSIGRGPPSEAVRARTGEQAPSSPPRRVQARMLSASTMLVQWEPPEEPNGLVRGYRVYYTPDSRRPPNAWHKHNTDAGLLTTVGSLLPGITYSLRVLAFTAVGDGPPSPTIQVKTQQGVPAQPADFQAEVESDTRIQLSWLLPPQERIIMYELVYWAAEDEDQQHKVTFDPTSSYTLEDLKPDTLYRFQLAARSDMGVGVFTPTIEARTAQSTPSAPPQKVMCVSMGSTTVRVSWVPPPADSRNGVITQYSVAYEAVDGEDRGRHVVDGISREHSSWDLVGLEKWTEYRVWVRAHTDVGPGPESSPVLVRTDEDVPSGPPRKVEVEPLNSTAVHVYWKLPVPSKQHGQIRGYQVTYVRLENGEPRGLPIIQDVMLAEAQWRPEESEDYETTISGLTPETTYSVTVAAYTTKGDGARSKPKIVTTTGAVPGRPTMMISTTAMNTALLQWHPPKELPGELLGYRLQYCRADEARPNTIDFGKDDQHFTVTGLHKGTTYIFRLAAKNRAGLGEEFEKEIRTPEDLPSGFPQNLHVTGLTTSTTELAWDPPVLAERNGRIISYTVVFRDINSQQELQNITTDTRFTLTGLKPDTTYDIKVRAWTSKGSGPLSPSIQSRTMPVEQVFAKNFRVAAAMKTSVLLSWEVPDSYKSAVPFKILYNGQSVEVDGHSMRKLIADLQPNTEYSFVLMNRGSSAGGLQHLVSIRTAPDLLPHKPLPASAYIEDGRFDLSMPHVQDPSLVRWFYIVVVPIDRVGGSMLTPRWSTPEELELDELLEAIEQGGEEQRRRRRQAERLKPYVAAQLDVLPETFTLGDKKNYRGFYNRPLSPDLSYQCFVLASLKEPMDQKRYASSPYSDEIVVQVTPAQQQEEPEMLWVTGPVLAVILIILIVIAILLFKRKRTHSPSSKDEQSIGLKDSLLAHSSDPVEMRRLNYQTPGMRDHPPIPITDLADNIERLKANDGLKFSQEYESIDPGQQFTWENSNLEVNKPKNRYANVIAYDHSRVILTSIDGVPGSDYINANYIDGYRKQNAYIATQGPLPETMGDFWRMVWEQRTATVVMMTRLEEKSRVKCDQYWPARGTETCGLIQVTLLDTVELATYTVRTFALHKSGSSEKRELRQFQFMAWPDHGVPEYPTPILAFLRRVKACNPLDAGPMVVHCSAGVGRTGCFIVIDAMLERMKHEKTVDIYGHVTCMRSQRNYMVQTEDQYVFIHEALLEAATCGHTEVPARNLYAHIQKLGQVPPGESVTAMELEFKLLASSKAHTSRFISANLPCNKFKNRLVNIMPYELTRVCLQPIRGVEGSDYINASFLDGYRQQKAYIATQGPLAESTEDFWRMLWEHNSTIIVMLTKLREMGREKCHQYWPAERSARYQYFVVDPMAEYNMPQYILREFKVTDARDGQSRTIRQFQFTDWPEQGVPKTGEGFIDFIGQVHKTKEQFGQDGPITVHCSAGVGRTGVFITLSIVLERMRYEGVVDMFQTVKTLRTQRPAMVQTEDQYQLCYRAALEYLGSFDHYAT

In this assay the target is human Receptor-type tyrosine-protein phosphatase F (PTPRF/LAR), PTPRF (gene 5792) (UniProt P10586). The assay is described as follows: ERF_TW_ENZ_hPTPRF: Eurofins (ERF) Enzymatic LeadHunter Assay for human Receptor-type tyrosine-protein phosphatase F (PTPRF/LAR). Here is the method:
ERF_TW_ENZ_hPTPRF is a biochemical, single-readout assay that uses extracted gene-proteins in a cell-free assay. Measurements were taken 1 hour after chemical dosing in a 96-well plate. See LAR Human Phosphatase Enzymatic Assay, Panlabs.ERF_TW_ENZ_hPTPRF is an assay component calculated from the ERF_TW_ENZ_hPTPRF assay. It is designed to measure enzyme activity using a type of enzyme reporter as detected by fluorescence intensity with spectrophotometry technology.Data from the assay component ERF_TW_ENZ_hPTPRF was analyzed at the assay endpoint, ERF_TW_ENZ_hPTPRF, in the positive analysis fitting direction relative to DMSO as the negative control and baseline of activity. Using a type of enzyme reporter, loss-of-signal activity can be used to understand changes in enzymatic activity as they relate to gene PTPRF. To generalize the intended target to other relatable targets, this assay endpoint is annotated to the phosphatase intended target family, where the subfamily is receptorasA tyrosine phosphatase.
Human recombinant protein phosphatase LAR expressed in E. coli is used. Test compound and/or vehicle is preincubated with 0.48 ng/ml enzymedouble dagger for 15 minutes at 37C in modified HEPES buffer pH 7.2. The reaction is initiated by addition of 10 uM DiFMUP for 60 minutes. Determination of the amount of DiFMU formed is read spectrofluorimetrically at 358 nm/450 nm. […]
For the compound `O=C(/C=C/c1ccc(O)cc1)CC(=O)/C=C/c1ccc(O)cc1`, the AC50 was 5 µM (active).

The record behind these values is PubChem BioAssay AID2284127 (EPA ToxCast).
